Whole data set: some 33,000 sequences, median “e-score” near -0.037, cut for the highest 2% near 0.34. For the sample, the highest values were picked, then their nearest neighbours and some sequences at random.
biological target: T1, GST-Rok (full length) (Bacillus subtilis subsp. subtilis str. …, UniProt O34857 1-191); test: protein binding microarray; Rok is a gene silencer of Bacillus subtilis; high values mean tight binding; settings: protein: recombinant; tags: GST (pTH5325, pDEST15-Magic modified); dsDNA, one strand shown
T1 sequence: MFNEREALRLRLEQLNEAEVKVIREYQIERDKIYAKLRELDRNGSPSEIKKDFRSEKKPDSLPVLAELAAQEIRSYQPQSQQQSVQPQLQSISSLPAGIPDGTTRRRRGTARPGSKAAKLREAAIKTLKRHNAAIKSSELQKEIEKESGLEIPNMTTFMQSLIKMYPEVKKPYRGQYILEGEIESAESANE
Summary of the method: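 Every oligonucleotide joins a 25-mer constant primer to a 35-mer variable part drawn from a de Bruijn sequence of order 10, so each non-palindromic 8-mer appears at least 32 times and each palindromic 8-mer 16 times. The preference for every 8-mer is reported as a unitless, rank-based enrichment score (E-score). This score spans 0.5 for the most favored 8-mer to −0.5 for the most disfavored.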

| Sequence | binding signal |
| --- | --- |
| GGCTTCAA | -0.0517 E-score |
| AGAAGTAT | 0.334 E-score |
| TCTTTCCA | -0.0837 E-score |
| AGCTACCT | 0.164 E-score |
| CATCATTA | 0.0295 E-score |
| CGTATATA | 0.28 E-score |
| ACTAGCGG | 0.188 E-score |
| ATCCTTCC | -0.158 E-score |
| ACATTTAC | 0.313 E-score |
| ATAGAGAT | 0.0483 E-score |
| TACCTATA | 0.37 E-score |
| ATATTCTA | 0.424 E-score |
| AACGGTTC | 0.108 E-score |
| AGCTACAC | 0.191 E-score |
| ACATAGAG | 0.00988 E-score |
| GAGAACTA | 0.326 E-score |
| CATGTAGC | 0.384 E-score |
| CTACATGC | 0.308 E-score |
| AATAACTA | 0.341 E-score |
| ACGAAACA | 0.0691 E-score |
| ATTAGGCC | -0.131 E-score |
| AAGCGTCG | -0.184 E-score |
| CAGCGTGA | -0.12 E-score |
| CTATTAAA | 0.116 E-score |

| Sequence | binding signal |
| --- | --- |
| CTCTACAC | 0.0962 E-score |
| ACCTTGCG | -0.00332 E-score |
| ATTTACAG | 0.24 E-score |
| AATCTACT | 0.432 E-score |
| ATCTTTAA | 0.0286 E-score |
| ATGTACCC | 0.0665 E-score |
| CCACTACA | 0.0814 E-score |
| AAGTGGTA | 0.348 E-score |
| GATGAACC | -0.136 E-score |
| CGCCCTTA | -0.158 E-score |
| CCTATTAC | 0.285 E-score |
| TAGCAGGA | -0.0921 E-score |
| CACGGTAG | 0.264 E-score |
| CGAAATTC | 0.341 E-score |
| AGATAGTG | 0.199 E-score |
| CATCTACA | 0.177 E-score |
| AATAGTAA | 0.325 E-score |
| CGGTAGTA | 0.342 E-score |
| AAATCTAG | 0.35 E-score |
| CCATGTAC | 0.193 E-score |
| ATTAACTC | 0.092 E-score |
| AAACGTCT | -0.171 E-score |
| GAGAAATA | 0.305 E-score |
| CAATACGA | 0.00373 E-score |

| Sequence | binding signal |
| --- | --- |
| CACATATA | 0.261 E-score |
| ATACCATC | 0.198 E-score |
| ATAAAATA | 0.426 E-score |
| CGGCCAAC | -0.111 E-score |
| ATAATGTG | 0.201 E-score |
| ACCACTAG | 0.0844 E-score |
| AATCTACA | 0.326 E-score |
| TGATATAA | 0.371 E-score |
| GCTTAGAA | -0.0146 E-score |
| ATTAAGAA | 0.154 E-score |
| ATAGAATG | 0.181 E-score |
| CAATTGTC | -0.0649 E-score |
| AATATTGA | 0.287 E-score |
| CTACAATA | 0.291 E-score |
| AGGTTTAA | 0.00862 E-score |
| AAGTCCGC | -0.0838 E-score |
| GAATTCTA | 0.357 E-score |
| ATTTTGCC | 0.0261 E-score |
| ATAGATAT | 0.374 E-score |
| CATGATCC | 0.0194 E-score |
| TCTAGTCA | 0.183 E-score |
| ATACAAAC | 0.354 E-score |
| CACTATTA | 0.268 E-score |
| CTAATTAC | 0.329 E-score |

| Sequence | binding signal |
| --- | --- |
| ACTAATAC | 0.265 E-score |
| ACTGTTCT | 0.0222 E-score |
| ATTTATTA | 0.312 E-score |
| ATCGATAA | 0.332 E-score |
| AGATGAAC | 0.165 E-score |
| CAAATATG | 0.194 E-score |
| CTACCTAG | 0.235 E-score |
| ACCTATAT | 0.301 E-score |
| ATATAATC | 0.152 E-score |
| AAATATTT | 0.337 E-score |
| AGAGCTAG | -0.0248 E-score |
| ATTGGTAG | 0.371 E-score |
| ACCTACCG | 0.169 E-score |
| CGATACTA | 0.328 E-score |
| AACATTAC | 0.214 E-score |
| ACAATAAC | 0.214 E-score |
| AGTTTCTC | 0.274 E-score |
| CTCTTTAC | 0.158 E-score |
| GAATGGAC | -0.0766 E-score |
| AAATGATC | 0.143 E-score |
| AGTGGTAC | 0.191 E-score |
| CATTTTAC | 0.349 E-score |
